INS promoter inh = TRM-6 insulin promoter activity inhibition; TRM-6 cells (human fetal islet line), insulin promoter-eGFP reporter, imaging; reporter expression induced with tamoxifen; inhibition, % at 2 µM; 0.9% of 130,000 active; AID 1273;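 active = inhibition above the mean plus 3 SD, with well images judged a real hit on visual review, cut at about 60% in these data, passing the limit was not always enough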
Cl transport mod = modulators of human KCC2 chloride dependent transport; Q9H2X9; KCC2 cells, thallium flux FluoZin-2 fluorescence; B-score of Tl+ flux slope (higher = more flux/activation; lower = inhibition) at 10 µM; 2.2% of 190,000 active; AID 1456;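 active = thallium flux slope and its plate-corrected score both differing from the plate sample mean at a set confidence after two filtering rounds, in either direction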;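 also: slope of fluorescence scaled to starting intensity during 10 to 20 s after thallium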
WT yeast gro inh = growth inhibition of WT yeast, mitochondrial fusion screen; 2.1% of 190,000 active; AID 1362; mitochondrial fusion phenotypic screen, WT strain; inhibition, % at 10 µM; in the data active = inhibition above about 58%; tested in S. cerevisiae
Ins promoter up = MIN6 insulin promoter up-regulation. MIN6 insulin promoter-GFP reporter, high-content imaging; stronger effect = higher value. z-score at 5 µM. 0.3% of 190,000 active;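 active = z-score above 3 at 5 µM with at least 500 cells counted in the well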
ROMK primary = modulates human ROMK potassium channel activity; P48048; Tet-inducible ROMK, thallium flux fluorescence; actives lie on both sides; B-score at 10 µM; 2% of 130,000 active;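 active = signal ratio slope over the read window, or its plate-corrected B-score, at least 3 SD from the plate mean, either direction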;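 also: B-score of the F/F0 ratio slope over 7 to 12 s after thallium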
Lmaj promast = reduces viability of Leishmania major promastigotes | inhibition, % at 10 µM | resazurin fluorescence viability | 9% of 200,000 active; in the data active = inhibition above about 50%;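 also: promastigotes grown with compound for 44 hours at 28 °C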
An asterisk follows results filed as active; u = inconclusive; x = no result shown. Compounds with a hit are over-represented: about 12% of the library has one in this group of screens.

SMILES	INS promoter inh	Cl transport mod	WT yeast gro inh	Ins promoter up	ROMK primary	Lmaj promast
Cc1cccc(-c2oc(C)c(C)[n+]2[O-])c1	17	-0.11	-1	x	0.021	0
CC(=O)NC1=NN(C(C)=O)C(c2ccc(F)cc2)S1 (stereo not given)	83*	0.26	5	-0.09	0.72	3
COc1ccc(Nc2oc(-c3ccc(Cl)cc3)nc2C#N)cc1	-37	0.12	14	-0.24	x	-1
CN(C(=O)C1CCOC1)c1nnc(-c2cnccn2)s1 (stereo not given)	-14	x	-9	1.1	-0.0046	-1
c1ccc(Cc2nnc(-c3ccccc3)o2)cc1	33	14*	0	x	x	-1
O=C1C=CC(=O)N1CCCCCCN1C(=O)C=CC1=O	x	-1	92*	-0.78	x	-4
CCOc1cc(C(=O)NC(C)C2CCCO2)cc(OCC)c1OCC (stereo not given)	x	0.051	4	-0.11	x	9
NC(=O)c1cc([N+](=O)[O-])cc2c1C=Cc1ccccc1O2	0	-1	-8	-0.92	-0.18	90*
O=C(/C=C/c1ccccc1)NNc1ccc(Cl)cc1	x	-1	44	0.12	-0.6	99*
COc1ccc(CCC(=O)Nc2ccc(Cl)c(S(=O)(=O)N3CCCC3)c2)cc1	x	-1.8	x	-0.79	x	x
COCCOc1cc(Nc2nnc(C(F)(F)F)s2)c(Cl)cc1Cl	-51	2	14	x	0.36	63*
CCN(CC)c1ccc(S(=O)(=O)N(CC)CC)cc1NC(=O)C1CCCC1	x	-0.87	14	1.2	-1.5	61*
Cc1ccc(NC(=O)CNC(c2ccccc2)c2ccccc2)c(F)c1	-16	0.3	51	-0.55	0.68	71*
Clc1ccc(-c2csc(Nc3ccccc3)[n+]2Cc2ccco2)c(Cl)c1	x	0.11	72*	-0.44	-0.4	36
O=C(CNC(=O)c1ccccc1)N/N=C/c1cc(Br)ccc1O	35	-0.24	-7	-0.5	-1.1	80*
CC(C)CCN(N=O)[C@@H](Cc1ccccc1)CN(N=O)[C@@H](Cc1ccccc1)CN(C)N=O	x	-4.1*	5	-1.6	x	5
CCOC(=O)C1CCN(C(=O)c2cccc(NC(=O)C(CC)CC)c2)CC1	14	-0.31	16	0.77	x	2
Cc1cccc(N2CCN(C(=O)c3cccn4c(=O)c5c(C)c(C)sc5nc34)CC2)c1C	-4	x	-25	x	-2.5	5
COC(=O)c1ccc(CSc2nc3ccccc3c(=O)n2Cc2ccco2)o1	-16	-1.3	2	-0.75	x	97*
S=C(NCCN1CCOCC1)Nc1cccc2ccccc12	25	0.019	1	0.45	0.13	67*
CCOC(=O)C1CCN(Cc2ccc(O)c3ncccc23)CC1	x	0.36	-8	u	0.29	95*
CCOC(=O)C1=C(Nc2ccccc2)CC(C)(O)C(C(=O)OCC)C1c1ccc(Br)cc1 (stereo not given)	-61	-0.036	30	-0.26	0.56	92*
CSc1ccccc1NC(=O)CN(C)CC(=O)Nc1ccccc1C(F)(F)F	38	-1.1	-12	-0.17	-1.1	9
CC1CCN(C(=O)COC(=O)c2cc(Cl)cc(Cl)c2N)CC1	38	1.7	23	-0.15	-0.95	3
O=C(COC(=O)/C=C/c1ccc(Cl)cc1)Nc1ccc2c(c1)OCCO2	-7	1	-5	0.61	0.084	51*
SMILES	INS promoter inh	Cl transport mod	WT yeast gro inh	Ins promoter up	ROMK primary	Lmaj promast
COc1ccc(/C=N/n2c(SC)nnc2-c2ccccc2)cc1C	33	-0.013	24	-0.12	x	63*
O=C(CCSCCc1ccccn1)Nc1c(F)c(F)c(F)c(F)c1F	-69	-0.18	-5	-0.51	-0.55	39
O=C(/C=C/c1ccccc1)NCCOc1ccccc1	-32	-0.72	-3	0.09	0.51	-4
CCN(CC)Cc1ccc(NC(=O)c2sc3cc(Cl)ccc3c2Cl)cc1	x	0.87	x	-2.3	x	x
CNC(=S)N(CCc1c(C)[nH]c2ccc(C)cc12)Cc1cc(OC)c(OC)c(OC)c1	-30	-1.1	16	-0.31	-1.5	17
O=c1[nH]c2cc3c(cc2cc1CN(Cc1nnnn1CC1CCCO1)C1CCCC1)OCO3 (stereo not given)	x	-1.3	0	1.5	x	-7
Cc1ccc(S(=O)(=O)NCC2CCC(C(=O)NCc3ccco3)CC2)cc1 (stereo not given)	0	0.22	14	-0.22	x	-6
CCc1ccc(NC(=S)N2CCCC(C(F)(F)F)C2)cc1 (stereo not given)	x	-0.58	39	0.07	0.15	96*
Cc1cccc(N2CCN(C(=O)c3ccncc3)CC2C)c1 (stereo not given)	x	-0.26	16	0.05	0.75	-2
Cc1ccc(-c2[nH]nc3c2C(c2ccsc2)C(C#N)=C(N)O3)cc1 (stereo not given)	-31	x	5	-0.62	x	7
C=CCc1ccccc1OCC(O)CN1CCN(C(=O)OCC)CC1 (stereo not given)	x	-0.56	-1	-0.97	x	68*
O=C(CCc1ccc(Oc2cc([N+](=O)[O-])cc([N+](=O)[O-])c2)cc1)Nc1cccc(Cl)c1	21	0.27	28	x	x	100*
Cc1ccc(C2CCN(C(=S)Nc3cccc(C)c3)C2)cc1 (stereo not given)	x	-1.4	78*	-0.01	-0.72	5
COc1cc2ncnc(NCc3ccc(Cl)cc3)c2cc1OC	x	-0.67	13	-0.78	2.1	62*
COc1ccc(NC(=O)C2CCCN2C(=O)Nc2cccc(F)c2)cc1 (stereo not given)	x	0.13	-4	0.97	0.52	0
Cc1ccc(-c2ncccc2OC(=O)C23CC4CC(CC(C4)C2)C3)cc1	62	-0.047	73*	-0.09	-0.26	1
NS(=O)(=O)c1cccc(NC(=O)CSc2nc3ccccc3c(=O)n2CCCN2CCOCC2)c1	21	0.91	5	0.17	0.65	-8
Cc1ccccc1OCCCCCn1ccnc1	x	-0.47	4	-2.6	x	100*
COC(=O)c1ccc(C)c(NS(=O)(=O)c2ccc(OC)c(OC)c2)c1	53	-0.18	-9	0.33	x	100*
O=C(NNC(=O)c1cnccn1)c1cccc([N+](=O)[O-])c1	29	0.053	-21	x	-0.64	41
CCC(c1nnnn1C(C)(C)C)N(Cc1ccco1)Cc1cc2cccc(C)c2[nH]c1=O (stereo not given)	53	x	6	u	-1.9	62*
NC(=O)c1ccc(NC(=O)CCCN2C(=O)c3ccccc3C2=O)cc1	32	0.55	63*	-0.42	0.23	-4
